# Source: PubChem
# Most compounds without a hit are left out; they make up all but 17% or so of the library.
# DT40 TDP1 no CPT = qHTS for Inhibitors of human tyrosyl-DNA phosphodiesterase 1 (TDP1): qHTS in cells in absence of CPT | DT40 Tdp1-/- hTDP1 cells, no CPT, ATP luminescence, 48 h | Potency, µM (highest dose often 46.2 µM), for the others: top-dose activity change, negative = growth inhibition, hits mostly inhibitors | actives 15% (n = 420,000) | AID 686978, 2013; further: on the % scale 0 is the no-effect control and ±100 the full control effect; nearly all actives have a fitted effect of over 55% in size
#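 Cells were dispensed at 400 per well, compounds added by pin tool, plates incubated ≥48 hr at 37 °C, then CellTiter-Glo added for 30 min at room temperature before luminescence reading. Line: DT40 Tdp1-/- complemented with hTDP1; camptothecin omitted.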
# HepG2 tox = qHTS for Inhibitors of TGF-b: Cytotox Counterscreen; actives 0.76% (n = 410,000); Potency, µM (series often up to 46.1 µM), for inactives: at the top dose activity change, negative = cytotoxicity, hits mostly cytotoxic; AID 588856, 2011; HepG2 CAGA-GFP viability, ATP luminescence, 18 h
#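 HepG2 CAGA-GFP cells (1000/well, DMEM with 1% FBS) received compound, then TGF-beta at 500 pg/mL final, and were incubated 18 hours at 37 degrees C. Viability was read by CellTiter-Glo luminescence. Media-only wells were set as complete cell-killing and DMSO as no toxicity.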
# HT1080 IDH1KD tx = qHTS for induction of synthetic lethality in tumor cells producing 2HG: qHTS for the HT-1080-IDH1KD cell line | HT-1080 IDH1 knockdown viability, ATP luminescence, 48 h | Potency, µM (series often up to 46.1 µM), inactives show at the highest dose activity, negative = toxicity, most hits filed as cytotoxic | actives 2% (n = 360,000) | AID 686971, 2013;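 further: 0% = DMSO wells and -100% = cell-free medium wells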
#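 Knockdown cells (IDH1KD HT-1080) received compounds 2 h after plating at 750 cells/well and were kept 48 h at 37 °C in 5% FBS RPMI. A CellTiter-Glo luminescence read gave % activity for curve fitting.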
# TDP1 cell CPT = qHTS for Inhibitors of human tyrosyl-DNA phosphodiesterase 1 (TDP1): qHTS in cells in presence of CPT | chicken DT40 Tdp1-/-;hTDP1 cells + 20 nM CPT, ATP luminescence, 48 h | Potency, µM (highest dose often 46.2 µM), for inactives: at the top dose activity change, negative = growth inhibition, actives largely listed as inhibitors | actives 12% (n = 420,000) | AID 686979, 2013; further: on the % scale 0 is the no-effect control and ±100 the full control effect; nearly all actives have a fitted effect of over 55% in size
#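 Chicken DT40 Tdp1-/- cells stably complemented with human TDP1 were seeded at 400 cells/well in medium containing 20 nM camptothecin, exposed to pin-transferred compounds, and grown at 37 °C for at least 48 hr. Viability was read as ATP luminescence.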
# HT1080-NT tox = qHTS for induction of synthetic lethality in tumor cells producing 2HG: qHTS for the HT-1080-NT fibrosarcoma cell line. HT-1080-NT fibrosarcoma viability, CellTiter-Glo ATP luminescence, 48 h. Potency, µM (doses to about 46.1 µM), for inactives: at the top dose activity, negative = less viability, usual class: cytotoxic. actives 1.6% (n = 360,000). AID 686970, 2013;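 further: NT is the 2HG producing partner of a matched IDH1 knockdown line; 0% = DMSO-treated cells and -100% = media-only wells without cells; nearly all actives have a fitted effect of over 55% in size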
#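 Compounds were tested in concentration-response format on HT-1080-NT cells for 48 hours at 37 degrees C. Cell viability came from CellTiter-Glo luminescence; curves were classified by r2, response magnitude and activity.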
# TGFb inhibitor = qHTS for Inhibitors of TGF-b. HepG2 CAGA-GFP TGF-b/SMAD3 reporter, GFP fluorescence, 18 h; TGF-beta stimulated, 500 pg/mL final. Potency, µM (series often up to 46.1 µM), for inactives: at the highest dose activity, negative = inhibition, usual class: inhibitors. actives 1.2% (n = 410,000); further: on the % scale 0 is the no-effect control and ±100 the full control effect; nearly all actives have a fitted effect of over 65% in size
#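 Using HEPG2 CAGA-GFP reporter cells at 1000 cells/well, we pinned test compounds, stimulated with recombinant TGF-beta (500 pg/mL final) and measured total well GFP after 18 h.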
# Active calls of the source: *; ? = inconclusive; · = no result given; [ ] = dose if it differs, or a comment. The call rests on the fitted dose curve; in most records, active means well fitted curve in the direction sought with a large enough effect; inconclusive means small, poorly fitted or top-dose-only effect, or another doubt; inactive means no such curve, though single readings can be large; an effect the other way counts as inactive or inconclusive. Potency means the concentration at half of the fitted maximal effect.
SMILES,DT40 TDP1 no CPT,HepG2 tox,HT1080 IDH1KD tx,TDP1 cell CPT,HT1080-NT tox,TGFb inhibitor
CN[C@H](CC(C)C)C(=O)N[C@H]1C(=O)N[C@@H](CC(N)=O)C(=O)N[C@H]2C(=O)N[C@H]3C(=O)N[C@H](C(=O)N[C@@H](C(=O)O)c4cc(O)cc(O)c4-c4cc3ccc4O)[C@H](O)c3ccc(c(Cl)c3)Oc3cc2cc(c3O[C@@H]2O[C@H](CO)[C@@H](O)[C@H](O)[C@H]2O[C@H]2C[C@](C)(N)C(O)[C@H](C)O2)Oc2ccc(cc2Cl)[C@H]1O (stereo partly specified),-23%,·,·,-6%,·,·
COc1cccc(C(=O)NCC(c2ccc(N(C)C)cc2)N2CCOCC2)c1OC (stereo unspecified),16µM*,2%,·,15µM*,·,-25%
COc1cc(SC)ccc1C(=O)N1CCc2ccccc21,?,-1%,-24%,21µM*,-3%,-5%
CC1CCCCN1CCCNC(=O)c1ccc(N2CCCC2=O)cc1 (stereo unspecified),1%,3%,-1%,11%,12%,3%
NC1CCN(c2c(F)cc3c(=O)c(C(=O)O)cn(C4CC4)c3c2Cl)C1 (stereo unspecified),6.5µM*,29%,13%,7.3µM*,8%,18%
O=C(Cn1cncn1)NCC1Cc2cc(-c3ccsc3)cc(Cl)c2O1 (stereo unspecified),-15%,·,·,5%[9.04 µM],·,·
Cc1ccc(Nc2c(-c3ccc(N4CCOCC4)cc3)nc3cccc(C)n23)cc1,23µM*,-3%,·,23µM*,·,5%
Cc1nc(SCC(=O)N2c3ccccc3NC(=O)CC2C)c2c(C)c(C)sc2n1 (stereo unspecified),?,-15%,-17%,?,-12%,-21%
Cc1nnc(NC(=O)CSc2nc(C(C)C)nc3sc(C)c(C)c23)s1,8.2µM*,-3%,-8%,?,-7%,4%
COc1ccc(CNC(=O)c2ccc(-n3cncn3)c3ccoc23)cc1OC,?,10%,4%,0%,-21%,15%
O=C(O)Cc1ccc(-c2ccccc2-c2ccccc2)cc1,21µM*,12%,-3%[9.24 µM],15µM*,-1%,4%
CCCOc1ccc(C(=O)N2CCN(c3ccc(N)cc3Cl)CC2)cc1,21µM*,-21%,12%,23µM*,-2%,0%
Cc1cc(/C=C(\C#N)C(=O)NCc2cccs2)c(C)n1-c1ccc([N+](=O)[O-])cc1,-5%,-20%,-8%,-24%,1%,25%
COc1ccc(CNC(=S)Nc2ccc3nc(N4CCOCC4)cc(C)c3c2)cc1,?,-19%,-11%,21µM*,-4%,-11%
COC(=O)c1ccc(NC(=O)Nc2nnc(N(C)C3CCCCC3)s2)cc1,?,-5%,·,?,·,-17%
C=CCNC(=O)/C(=C/c1cccc([N+](=O)[O-])c1)NC(=O)c1ccco1,1%,2%,21%,7%,12%,-8%
Cc1ccc(NC(=O)COc2cccc(C)c2C)cc1S(=O)(=O)N1CCCCCC1,18µM*,2%,?,?,-3%,?
CCc1ccc(/C(C)=N/Nc2cc(Cl)nc(C)n2)cc1,?,-20%,?,23µM*,?,?
Cc1c(Cl)cccc1NC(=O)c1ccc2c(c1)nnn2C1CCCC1,2.6µM*,-32%,·,2.6µM*,·,-21%
CCOC(=O)COc1ccc(Br)cc1/C=C1\SC(N)=NC1=O,?,-30%,1%,-4%,-2%,?
